The results in this text go back to PubChem BioAssay AID2685 (National Center for Advancing Translational Sciences (NCATS), 2010).

Structures are written as SMILES. Among all 320,000 compounds or so, about 2,100 (0.66%) were called active. About 53% were inconclusive and are not listed. Calls follow the shape of the dose curve; as a rule, active = well fitted inhibition curve with a large enough effect in the signal ratio, with a control signal flat (not every such curve was filed as active); inconclusive = small, poorly fitted or top-dose-only effect, or effect the other way, or a change in a side signal; inactive = flat fitted curve, though single readings scatter; the % refers to the signal ratio. Shown is part of a subset that was picked to be rich in actives.
Potency is read from the fitted curve at half-maximal effect.

A short description of this assay: qHTS Assay for Lipid Storage Modulators in Drosophila S3 Cells.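 As to cell number change: cells counted by Cell Tracker Red CMTPX staining in the red channel.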 To be noted: BODIPY lipid droplet fluorescence, 18-24 h, cells fed with added oleic acid; cell number change: measured here: cell count max response; series mostly up to 46.1 µM. The gist of the method:
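Drosophila S3 cells loaded with oleic acid (400 uM, as added) and compounds at several concentrations; lipid droplets imaged by 488-nm laser-scanning cytometry, 500–530 nm intensity and object ratio to cell channel. Percent activity normalized to 20 uM Triacsin C.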
For the molecule `CC1=C(C(=O)NC2CCCc3c2cnn3-c2cc(F)cc(F)c2)OCCO1` (centres undefined), the Potency result is “inactive” and the cell number change turned out to be 4.32%.
As to `CN(C)C(=S)Nc1cccc(F)c1`, the Potency entry was “inactive” and the cell number change was 0.661%.
Consider `O=C1C(Cl)=C(N2CCOCC2)C(=O)N1c1ccccc1F`, for which the Potency result was “inactive” and the cell number change is -18.5%.
Taken in the same sequence, the figures for `COc1ccc(N2CCCn3c2nc2c3c(=O)n(CCN3CCOCC3)c(=O)n2C)cc1` were “inactive” and -8.81%.
As for `COc1ccc2c(c1)C1=NN(/C(C)=C\C(C)=O)C(c3ccccc3)C1CC2` (centres undefined), the Potency entry is “inactive” and the cell number change was -20.1%.
Consider `O=C1OCc2cc(-n3cccc3)ccc21`, for which the Potency entry was “inactive” and the cell number change came to -1.52%.
On to `Cc1ccc(SCc2cc(=O)n3[nH]c(C)nc3n2)cc1`, for which the Potency result is “inactive”.
On to `CC(=O)Nc1ccc(NC(=O)c2cc(-n3cnnc3)ccc2Cl)cc1`, for which the Potency entry was “inactive”.
For the molecule `Cc1c(C(=O)N2CCN(C(=O)c3ccccc3)CC2)oc2ccc(F)cc12`, the Potency was 1.84 µM (active) and the cell number change is -15.5%.
With `O=C(CC(c1ccccc1)c1ccccc1)NCc1cccnc1`, the Potency result was “inactive” and the cell number change is -6.85%.
For `COC(=O)c1ccc(NS(=O)(=O)c2ccc(OC)cc2)cc1`, the Potency result was “inactive”.
With `Cc1cccc(-n2c(=S)[nH]c3nc4c(cc3c2=O)COC(C)(C)C4)c1`, the Potency entry is “inactive” and the cell number change was 18.9%.
Taken in the same sequence, the figures for `Cc1ccc(NC(=S)N2CCC(N(C)CC3CCCO3)CC2)cc1` (centres undefined) were “inactive” and 14.9%.
For the molecule `Nc1nc2c(C(=O)N3CCOCC3)nnn2c2ccccc12`, the Potency entry was “inactive” and the cell number change amounted to 6.42%.
`CCn1c(SCC(=O)Nc2sc3c(c2C#N)CCC(C(C)(C)C)C3)nnc1-c1ccco1` (centres undefined): the Potency entry was “inactive” and the cell number change was -7.68%.
Consider `CCCCC(=O)NC(c1ccccc1OC)c1ccc2cccnc2c1O` (centres undefined), for which the Potency entry was “inactive” and the cell number change is -24%.
As to `COc1ccc(-c2cc(C(=O)NC3CCCC3)no2)cc1`, the Potency result was “inactive” and the cell number change is 6.09%.
In the case of `CC(C)c1ccc(/C=C2\SC(=S)N(CCC(=O)N3CCCCC3CCO)C2=O)cc1` (centres undefined), the Potency result was “inactive” and the cell number change was determined as -22.4%.
Taken in the same sequence, the figures for `CCN(CC)CCn1c(=N)n(CCOc2ccccc2)c2ccccc21` were “inactive” and -6.28%.
For the molecule `COc1cccc(-c2cc(C(=O)N3CCN(Cc4ccc5c(c4)OCO5)CC3)on2)c1`, the Potency result is “inactive” and the cell number change was 17%.
With `NC(=O)c1c(NC(=O)c2ccc(F)cc2)sc2c1CCC2`, the Potency was 4.61 µM (active) and the cell number change was 5.61%.
Regarding `O=C(NC(N1CCOCC1)C(Cl)(Cl)Cl)c1cc([N+](=O)[O-])cc([N+](=O)[O-])c1` (centres undefined), the Potency entry is “inactive”.
With `COc1ccc(S(=O)(=O)N(C)c2ccc(C(=O)N3CCCCC3)cc2)cc1OC`, the Potency entry is “inactive” and the cell number change was 2.05%.
As for `COc1ccc(N(C(=O)CNC(=O)c2ccco2)C(C(=O)NCC2CCCO2)c2ccccc2)cc1OC` (centres undefined), the Potency result is “inactive” and the cell number change was 7.66%.
As for `O=c1[nH]c2ccccc2nc1Cc1ccc(Cl)cc1`, the Potency entry was “inactive” and the cell number change is 6.67%.
Taken in the same sequence, the figures for `COc1ccc(S(=O)(=O)N2CCCC2C(=O)Nc2ccc(C(C)=O)cc2)cc1` (centres undefined) were “inactive” and -11.3%.
Regarding `COc1ccc(OC)c(/C=C/C(=O)N2C(=O)c3cccc(N)c3C2=O)c1`, the Potency was 16.4 µM (active) and the cell number change was 10.9%.
Taken in the same sequence, the figures for `COc1ccc(S(=O)(=O)NCC(=O)NCc2cc(=O)n(C)c(=O)n2C)cc1C` were “inactive” and 10.1%.
For the molecule `COc1ccc(S(=O)(=O)N2CCCC(C(=O)N3CCCCCC3)C2)cc1` (centres undefined), the Potency entry is “inactive”.
With `CC(=O)c1ccc(N2CCN(S(=O)(=O)c3ccc(-c4cc(C)no4)s3)CC2)cc1`, the Potency entry was “inactive”.
Take `CC(OC(=O)C1=Cc2ccccc2OC1)C(=O)NCc1ccco1` (centres undefined): the Potency entry was “inactive”.
For the molecule `Cc1ccccc1-n1c(SCC(=O)O)nc2sc3c(c2c1=O)CCCC3`, the Potency result was “inactive”.
Same read-out and setting: for `COc1ccccc1NC(=O)c1ccc(-c2ccccc2[N+](=O)[O-])o1` the value was “inactive”; for `CC(=O)Nc1ccc(S(=O)(=O)NC(CC(=O)NC2CCCCC2C)C(C)C)cc1` (centres undefined), “inactive”.
As for `CCc1ccc(NC(=O)c2sc3nc4n(c(=O)c3c2C)CCC4)cc1`, the Potency is 2.31 µM (active) and the cell number change was -24%.
For the molecule `COC(=O)c1ccc(CSc2nc3ccc(S(=O)(=O)N4CCOCC4)cc3[nH]2)cc1`, the Potency result was “inactive” and the cell number change was 1.16%.
With `COc1ccc(NC(=O)C(c2ccc(OC)cc2)N(C)C(=O)Cc2cccs2)cc1` (centres undefined), the Potency entry is “inactive” and the cell number change is 9.03%.
Turning to `COc1ccc(C(=O)NCCNc2nc3ccc(C)cc3cc2C#N)cc1`, the Potency is 20.6 µM (active) and the cell number change was -23.8%.
Taken in the same sequence, the figures for `COc1ccccc1NC(=O)NNC(=O)C(C)Oc1ccc2ccccc2c1` (centres undefined) were “inactive” and 7.76%.
Regarding `O=C(Nc1cccc(NC(=O)c2cccc(F)c2)n1)c1cccc(F)c1`, the Potency is 6.51 µM (active).
For the molecule `CN(C)CCCNS(=O)(=O)c1ccc(N2CCN(Cc3ccc4c(c3)OCO4)CC2)c([N+](=O)[O-])c1`, the Potency entry was “inactive” and the cell number change was -3.81%.
Taken in the same sequence, the figures for `CN(CC(=O)OCC(=O)c1c(N)n(C)c(=O)n(C)c1=O)S(=O)(=O)c1ccc(Cl)cc1` were “inactive” and -11.5%.
Consider `O=C1C=C(N2CCOCC2)c2ccccc2C1=O`, for which the Potency was 4.11 µM (active) and the cell number change is -6.93%.
Taken in the same sequence, the figures for `CCOc1ccc2nc(N3C(=O)/C(=C/c4ccc(Cl)cc4)NC3=S)sc2c1` were “inactive” and 13.8%.
`O=C(Nc1ccc2ccccc2c1)c1ccc(Cl)cc1`: the Potency was 1.3 µM (active) and the cell number change is -18.8%.
Turning to `Cc1[nH]n(C)c(=O)c1[N+](=O)[O-]`, the Potency result was “inactive” and the cell number change was 4.99%.
On the same counts, the results for `CCC(C)c1ccccc1NC(=O)c1[nH]c(C)c(C(C)=O)c1C` (centres undefined) are “inactive” and -4.58%.
Take `CCOCCCNC(=O)C1CCCN(S(=O)(=O)c2cccc3nsnc23)C1` (centres undefined): the Potency entry was “inactive” and the cell number change was -2.02%.
With `C/C(=N\O)c1c(O)cc(-c2ccccc2)n(-c2ccccc2)c1=O`, the Potency entry was “inactive” and the cell number change is 13.2%.
Regarding `CCN(CC)CCN1C(=O)C2C(C(=O)Nc3ccc(C(C)C)cc3)C3C=CC2(O3)C1C(=O)NC1CCCCC1` (centres undefined), the Potency result was “inactive” and the cell number change amounted to 1.35%.
